Assay results from PubChem BioAssay (NCI).
About 83,000 compounds went through this panel and 20% of them were active in at least one assay; those are over-represented in the sample as a whole.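 Method: cells in 96-well plates; compound added at one concentration; 48 h incubation; percent growth measured; values under 10 scored active.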 Values without a mark were called inactive. Active and inactive are the calls of the source.

Columns and labels:
Assay in all cases: NCI-60 one-dose screen, 48 h (100 = growth as untreated, 0 = no growth, -100 = all killed)
Conditions in all cases: 10 µM unless noted
[1] = system: NCI-H23 lung
[2] = system: NCI-H226 lung
[3] = system: NCI-H322M lung
[4] = system: HOP-62 NSCLC
[5] = system: NCI-H460 lung
[6] = system: HOP-92 NSCLC
[7] = system: NCI-H522 lung
[8] = system: A549/ATCC NSCLC
[9] = system: 786-0 renal
[10] = system: COLO 205 colon

| Compound | growth [1] | growth [2] | growth [3] | growth [4] | growth [5] | growth [6] | growth [7] | growth [8] | growth [9] | growth [10] |
| --- | --- | --- | --- | --- | --- | --- | --- | --- | --- | --- |
| O=C(CCCCCCN1CC(=O)N2[C@@H](c3ccc(Cl)s3)c3[nH]c4ccccc4c3C[C@H]2C1=O)NO | 41.1% | 68.6% | 46% | 61.5% | 39.4% | 34.6% | 3.19% (active) | 73.4% | 81.1% | 54% |
| O=S1SC(c2ccccc2)=NN1c1cc(F)cc(F)c1 (stereo not given) | 22.9% | 45.4% | 67.9% | 48.6% | 19.6% | -25.2% (active) | 34.6% | 26% | 34.9% | 107% |
| Cc1ccc(S(=O)(=O)NCCCNc2nc(Nc3ccc(N4CCN(C)CC4)cc3)nc3ccsc23)cc1 | 75.6% | 117% | 52.7% | 97.1% | 18.5% | 49.6% | -5.6% (active) | 37.1% | -26.7% (active) | -32.9% (active) |
| CCOC(=O)c1ccc(NC2=C(Cl)C(=O)c3nc(C)ccc3C2=O)cc1 | 52% | 85.5% | 96.7% | 113% | 79.3% | 103% | 24.1% | 94.3% | 55.5% | 58.9% |
| N#Cc1c(-c2cccs2)cc(-c2cnccn2)nc1SCC(=O)N/N=C/c1ccc(Cl)cc1 | 100% | 98.1% | 99.3% | 99.1% | 103% | 89.4% | 93.7% | 94.6% | 93.9% | 115% |
| CN1CCN(Cc2ccc(NC(=O)c3cncc(C#Cc4cnc5ccc(OCCCS(C)(=O)=O)nn45)c3)cc2C(F)(F)F)CC1 | -50.9% (active) | -60.1% (active) | -16.6% (active) | -47.7% (active) | -64.1% (active) | -27.3% (active) | -76% (active) | -9.65% (active) | -16% (active) | -66.9% (active) |
| O=C1Nc2ccccc2/C1=C/c1ccc(OCC(=O)c2ccccc2)cc1 | 101% | 89% | 98% | 99.7% | 102% | 97.1% | 104% | 99.5% | 107% | 117% |
| N#C/C(=N\Nc1ccc(F)cc1)C(=O)Nc1cc(-c2ccccc2)nn1-c1ccccc1 | 0.456% (active) | 2.16% (active) | 0.72% (active) | 18.2% | 4.31% (active) | -21.3% (active) | 6.57% (active) | 11% | 21.3% | -7.35% (active) |
| O=C(/C=C/c1ccc(F)cc1)Nc1cccc2cccnc12 | 91.6% | 97.8% | 101% | 98.5% | 89.4% | 108% | 97.5% | 107% | 108% | 114% |
| COc1cc(C(=O)c2cc(C(C)=O)c3ccc(C)cn23)cc(OC)c1OC | 48.9% | 66.3% | 66% | 52.4% | 15.9% | 97% | 38.4% | 46.7% | 50.5% | 39.8% |
| CC(C)[C@H]1c2[nH]c3ccccc3c2C[C@H]2C(=O)N(CCCCCCC(=O)NO)CC(=O)N12 | 87.6% | 102% | 88.4% | 85.7% | 78.5% | 74.9% | 42.8% | 98.7% | 97.3% | 83.8% |
| CCNCCOc1ccc(/C(=C(/CC)c2ccc(Cl)cc2)c2ccc(OCCCN(C)C)cc2)cc1 | -87.3% (active) | -66.4% (active) | -95.4% (active) | -80.1% (active) | -74.2% (active) | -74.6% (active) | -76.7% (active) | -60.9% (active) | -86% (active) | -82.3% (active) |
| C=C(C=O)[C@@H]1CC[C@]2(C(=O)O)CC[C@]3(C)C(CC[C@@H]4[C@@](C)(CCC#N)[C@H](C(=C)C=O)CC[C@]43C)[C@@H]12 (stereo not given in full) | 17.6% | -16.4% (active) | 98.6% | 115% | 96.7% | 13.6% | 81.4% | 82.7% | 59.7% | 108% |
| C#Cc1cc(OC)c(C(=O)Nc2ccc(F)cc2C(=O)Nc2cccc(S(=O)(=O)C(F)(F)F)c2)cn1 | -49.4% (active) | 13.1% | 88.9% | 16.3% | 26.6% | -65.7% (active) | -69.3% (active) | -7.6% (active) | -78.7% (active) | 52.2% |
| CCOC(=O)c1cccc(NC2=C(Cl)C(=O)C(C)=C(C)C2=O)c1 | 91.9% | 100% | 105% | 103% | 101% | 54.2% | 95% | 102% | 105% | 122% |
| Nc1nc(=O)n([C@H]2C[C@H](O)[C@@H](CO)O2)cc1C=O | 112% | 111% | 110% | 95.6% | 103% | 57.7% | 102% | 103% | 102% | 14.5% |
| O=C1/C(=C/C=C/c2ccco2)SC(=S)N1Cc1ccccc1 | 89.6% | 95.2% | 91.8% | 105% | 95.2% | 87.1% | 98.4% | 93.7% | 101% | 121% |
| O=C(CSc1cc[n+](CCCCO)c2ccccc12)n1ccc2ccccc21 | 95.8% | 89.6% | 96.8% | 91.8% | 99.2% | 103% | 99.4% | 103% | 108% | 106% |
| N#C/C(=C\c1ccc(-c2ccc(Cl)cc2)o1)C(=O)Nc1ncc(Cc2ccc(Br)cc2)s1 | -30.6% (active) | 40.3% | 19.1% | 5.97% (active) | -78.1% (active) | 8.49% (active) | 4.79% (active) | -53% (active) | 23.4% | 41.1% |
| O=C(COc1ccc(/C=C2\C(=O)Nc3cc(Cl)ccc32)cc1)Nc1ccc(Cl)cc1 | 79.9% | 79.1% | 74.4% | 76.7% | 73.4% | 90.8% | 45.7% | 68.8% | 90.7% | 81.3% |
| CCOC(=O)C1=C(C)NC(C)=C(C(=O)OCc2ccccc2)C1c1cccc(C#N)c1 (stereo not given) | 62.5% | 58.4% | 69% | 45.6% | 22.1% | 50.5% | 9.38% (active) | 34.1% | 36.2% | 34.5% |
| CN1CCN(CCNc2nc(-c3cccc(NS(=O)(=O)c4cccc5c(N(C)C)cccc45)c3)cs2)CC1 | 51.9% | 66.3% | 85.8% | 82% | 70.7% | 39.7% | 69.4% | 69.6% | 60.8% | 85.6% |
| C/C(=N\NC(=O)/C=C/CC(=O)O)c1nnn(-c2ccc([N+](=O)[O-])cc2)c1C | 97.8% | 96.9% | 99.1% | 104% | 111% | 74.3% | 98.6% | 102% | 101% | 108% |
| COc1cc(NC(=O)Nc2cccc(-c3cc(=O)c4c(OC)c(OC)c(OC)cc4o3)c2)cc(OC)c1OC | 34.6% | 49.7% | 64.4% | 49.7% | 31.5% | -8.97% (active) | 39.6% | 57.2% | 35.3% | 58.1% |
| COc1ccc(/C=N/NC(=O)CSc2nc(-c3cnccn3)cc(-c3cccs3)c2C#N)cc1 | 72.8% | 75.1% | 84.4% | 53.4% | 37.4% | 63.1% | 81.1% | 50.5% | 22.6% | 68.1% |
| CC1=C(C)C(=O)C(Nc2cccc(C(F)(F)F)c2)=C(Br)C1=O | 88.8% | 83.2% | 100% | 81.1% | 96.4% | 25% | 29.2% | 94.4% | 97% | 115% |
